Results reported in PubChem BioAssay (NCI).
This is part of a sample that, as a whole, favours compounds with a hit. Of some 83,000 tested, about 20% had one in any assay.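 The test compound was applied at a single concentration to cells in 96-well plates for 48 hours, and percent growth was recorded.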 A number with no mark means an inactive call. Active and inactive are the calls of the source. The calls were made as follows: active = growth percent below 10; inactive = the rest.

How the values were obtained:
Test in all cases: NCI-60 one-dose screen, 48 h (100 = growth as untreated, 0 = no growth, -100 = all killed)
Conditions in all cases: 10 µM unless noted
[1] = test system: T-47D breast
[2] = test system: BT-549 breast
[3] = test system: MDA-MB-435 melanoma
[4] = test system: SW-620 colon
[5] = test system: MCF7 breast
[6] = test system: HCT-116 colon
[7] = test system: HCC-2998 colon
[8] = test system: KM12 colon

| SMILES | growth [1] | growth [2] | growth [3] | growth [4] | growth [5] | growth [6] | growth [7] | growth [8] |
| --- | --- | --- | --- | --- | --- | --- | --- | --- |
| Cc1ccnc2c(NC(C)CCCN)cc(O)c(O)c12 (centres undefined) | 106% | 92.1% | 103% | 100% | 31.5% | 99.7% | 91.6% | 109% |
| CC[C@@H](C)/C=C(C)/C=C/C(=O)c1c(O)c(-c2ccc(OC(=O)[C@@]34CC[C@@](C)(C(=O)O3)C4(C)C)cc2)cn(O)c1=O | 34.7% | -0.686% (active) | 22.2% | 37.3% | 15.6% | 17.1% | -10.3% (active) | 18.4% |
| O=C(C(=O)N1CCOCC1)c1ccc(O[C@H]2O[C@H](CO)[C@@H](O)[C@H](O)[C@@H]2O)cc1 | 107% | 99.3% | 108% | 107% | 100% | 96.6% | 79% | 110% |
| COc1ccc(-n2nnnc2-c2cn[nH]c2C(F)(F)F)cc1 | 77.8% | 85.5% | 98.1% | 94.6% | 111% | 97% | 78.9% | 101% |
| COc1cc2c(/C=C3\C(=O)Nc4ccc(Br)cc43)c(Cl)n(C)c2cc1C | 64.4% | 35.1% | 7.32% (active) | 31.9% | 23.9% | 5.1% (active) | -39.4% (active) | -21.5% (active) |
| CCCCN(CCC)CCCCCCCCCCN1CCCc2ccccc21 | 102% | 89.6% | 85.2% | 43.9% | 76.2% | 58.3% | 98.3% | 45.2% |
| COc1cc(NC(=O)CSc2nc3ccc(Cl)cc3c(=O)n2-c2ccc(F)cc2)cc(OC)c1OC | 72.6% | 95.9% | 90.8% | 95.4% | 87.5% | 79.4% | 105% | 85.2% |
| O=C1NCCN1/N=C/c1c(Cl)nc2n1CCS2 | 119% | 97.7% | 112% | 103% | 106% | 93.5% | 111% | 101% |
| CCCCCCCCCCCCCCCCCC1=NCCN1CS(=O)(=O)O | 57.4% | 93.5% | -19.9% (active) | 4.2% (active) | 30.3% | 44.2% | 101% | 16.4% |
| CCCCCCCCCCCCc1ccc([N+](CC)(CC)CC)cc1 | 18.6% | 30.2% | 13.9% | 58.8% | 27.9% | 41.8% | 36.7% | 25.6% |
| CCOC(=O)C1=NN(c2ccccc2)C2=NC(=O)/C(=C\c3cn(-c4ccccc4)nc3-c3cc4ccccc4o3)C(=O)N12 | 86.6% | 97.4% | 108% | 91.9% | 75.6% | 89.1% | 101% | 97.5% |
| Cc1c(Cc2ccccc2)c(=O)oc2c(C)c(OCC(=O)n3nc(C#N)cc3N)ccc12 | 81.9% | 90.3% | 102% | 101% | 89.7% | 95.3% | 104% | 98.7% |
| Oc1ccccc1/C=N/N=C/c1c(O)ccc2ccccc12 | 63.4% | 77.8% | 108% | 95% | 52.7% | 83% | 91.2% | 76.4% |
| O=C(NC1CCN(Cc2ccccc2)CC1)c1cc(-c2cccnc2)nc2ccc(Cl)cc12 | 45% | 75.5% | 75% | 27% | 70.9% | 57.6% | 64.9% | 39.2% |
| CC(Br)c1nc2ccccc2cc1C(N)=O (centres undefined) | 95.7% | 112% | 112% | 110% | 84.9% | 106% | 102% | 105% |
| CCCOC(=O)c1c(C)n(C)c2scc[n+]12 | 92.8% | 80.5% | 90.9% | 77.8% | 96.7% | 70.3% | 184% | 74% |
| CCCCCc1ccnc(CC(=O)c2ccc(OC)cc2)c1 | 82.3% | 93.8% | 102% | 88.4% | 87.4% | 78.2% | 101% | 99.9% |
| CC(C)(C)C(=O)OCOP(=O)(OCOC(=O)C(C)(C)C)C1CC(O)N(O)C1=O (centres undefined) | 36% | -8.94% (active) | 68.5% | 39.1% | 15.3% | 20.9% | 38.1% | 33.3% |
| COc1ccc(-c2nc(SCC(C)C)nc(Nc3ccc([N+](=O)[O-])cc3)c2C#N)cc1 | 92.6% | 104% | 101% | 84.8% | 90.2% | 60.1% | 107% | 99.9% |
| CC(=O)CCS(=O)c1ccccc1 (centres undefined) | 100% | 119% | 111% | 98% | 91.6% | 102% | 91.7% | 97.9% |
| COC(=O)C(C(=O)OC)C(Br)C(Br)C(Br)c1ccccc1 (centres undefined) | -32.9% (active) | 108% | 91.2% | 18.6% | 8.14% (active) | 16.5% | 110% | 101% |
| Oc1ccccc1/C=N/N=C\c1ccccc1Cl | 67.1% | 86.2% | 107% | 94.6% | 54.1% | 100% | 100% | 88.4% |
| CCOC(=O)C1=C(c2ccccc2)NC(=O)NC1CN1C(=O)c2ccccc2C1=O (centres undefined) | 99% | 129% | 114% | 107% | 98.3% | 99.6% | 62.9% | 113% |
| O=c1oc2ccc3ccccc3c2cc1-c1ccnc2[nH]c(=S)[nH]c(=O)c12 | 103% | 101% | 106% | 105% | 96.8% | 93.9% | 101% | 101% |
| O=C(CBr)OCc1ccc([N+](=O)[O-])o1 | 95.2% | 118% | 107% | 83.2% | 98.4% | 106% | 95.2% | 105% |
| COc1ccc2c(c1)/C(=C/c1c(-c3cc(OC)c(OC)c(OC)c3)nc3sccn13)C(=O)N2 | 86.6% | 98.9% | 100% | 99.9% | 92.4% | 88.3% | 106% | 84% |
| O=C(/C=C/c1ccc(Cl)cc1)c1ccc(Cl)cc1 | 114% | 101% | 80.3% | 88.8% | 16.9% | 69.8% | 92.7% | 83.3% |
| COc1ccc(-c2cn3ccnc3c(-c3ccc4ncn(C5CCCCC5)c4c3)n2)cc1 | -8.6% (active) | 31.1% | -18.6% (active) | 22.2% | 19.8% | 8.72% (active) | 37.4% | 16.8% |
